Screens (PubChem BioAssay)
Vaccinia Venus: qHTS for Stage-Specific Inhibitors of Vaccinia Orthopoxvirus: Venus Reporter Primary qHTS | Potency, µM (doses to about 36.5 µM), inactives show at the top dose activity change, negative = inhibition, hits mostly inhibitors | 330,000 tested, 0.46% active | Vaccinia virus Venus reporter expression, fluorescence | AID 720580, 2013; calls by dose curve; tested in A549 cells; further: potency means the concentration at half of the fitted maximal effect; on the % scale 0 is the no-effect control and ±100 the full control effect; nearly all actives have a fitted effect of over 30% in size
Vaccinia mCherry: qHTS for Stage-Specific Inhibitors of Vaccinia Orthopoxvirus: mCherry Reporter Primary qHTS | Vaccinia virus mCherry reporter infection, fluorescence | Potency, µM (titrated, usually from 36.5 µM), for inactives: at the top dose activity change, negative = inhibition, hits mostly inhibitors | 310,000 tested, 0.63% active; calls by dose curve; tested in A549 cells; further: potency means the concentration at half of the fitted maximal effect; on the % scale 0 is the no-effect control and ±100 the full control effect; nearly all actives have a fitted effect of over 35% in size
Marburg entry inh: qHTS for inhibitors of binding or entry into cells for Marburg Virus. Marburg virus pseudotyped entry inhibition, cell reporter. Potency, µM (doses to about 37.8 µM), for inactives: top-dose activity change, negative = inhibition, most hits filed as inhibitors. 300,000 tested, 1.8% active; calls by dose curve; tested in HEK293 cells; further: potency means the concentration at half of the fitted maximal effect; on the % scale 0 is the no-effect control and ±100 the full control effect
Lassa entry inh: qHTS for Inhibitors of binding or entry into cells for Lassa Virus; Lassa virus pseudotype entry inhibition, cell reporter; Potency, µM (titrated, usually from 37.9 µM), without a hit: top-dose activity change, negative = inhibition, hits mostly inhibitors; 300,000 tested, 1.2% active; calls by dose curve; tested in HEK293 cells; further: potency means the concentration at half of the fitted maximal effect; on the % scale 0 is the no-effect control and ±100 the full control effect; nearly all actives have a fitted effect of over 50% in size
Cycloheximide cs: Cycloheximide Counterscreen for Small Molecule Inhibitors of Shiga Toxin | cell reporter, cycloheximide protein synthesis inhibition counterscreen | max response, % | 300,000 tested, 12% active; in the data active means max response mostly above about 13%, no sharp cut-off; inactive means mostly below about 14%; further: read at 38.3 µM for the half of the compounds with a filed dose; 0% is about no effect
Shiga inhibitor: A qHTS for Small Molecule Inhibitors of Shiga Toxin; Vero cells, Shiga toxin protein synthesis inhibition reporter; inhibition, % at 38.7 µM; 290,000 tested, 9.2% active; AID 2315, 2010; in the data active means inhibition mostly above about 28%, no sharp cut-off; inactive means mostly below about 43%; further: 0% is about no effect
* marks the source's active call; other numbers are inactive results; i = inactive; ? = inconclusive; · = not tested or not shown; + = active, no number; ! = not active in a repeat; [ ] = remark or other dose. The full list was thinned out, with hits kept by preference.

SMILES | Vaccinia Venus | Vaccinia mCherry | Marburg entry inh | Lassa entry inh | Cycloheximide cs | Shiga inhibitor
O=C(COC(=O)C1=COCCO1)Nc1ccc(OC(F)F)cc1 | -3% | -11% | 3%[46.1 µM] | · | 38* | 53*
CSc1nsc(/C=C/Nc2ccc(O)cc2C)c1C#N | -5% | -23% | · | · | 28* | 28
Cc1oc(-c2ccccc2NC(=O)c2ccccn2)nc1CNC(=O)c1cccc(C#CC(C)(C)O)c1 | -10% | -8% | · | · | · | ·
Cc1cccc(NC(=O)N2CCC(CN3CCCCCC3)CC2)c1C | -10% | -10% | · | 22%[46.1 µM] | · | ·
Fc1ccc(CN2CCN3CCCC3C2C2CCCCC2)cc1F (stereo not drawn) | ? | · | ? | 13µM* | -5 | -15
CCN1C(=O)/C(=C/c2cccs2)N(C)C1=S | -8% | -13% | 9% | 13% | 0 | 10
O=S(=O)(c1ccc2c(c1)OCO2)N1CCN(S(=O)(=O)c2c(F)cccc2F)CC1 | · | · | · | · | -5 | -4
OC(CNCCc1ccccc1)COc1ccc(OCC(O)CNCCc2ccccc2)cc1 (stereo not drawn) | ? | -22% | 3.2µM* | ? | -2 | -11
COC(=O)c1c(OCc2cccnc2)cc(=O)n2c1CCN(C(=O)c1c3c(nn1C)CCCC3)CC2 | -14% | -15% | · | · | · | ·
COc1ccc(-c2cc(C(=O)N/N=C/c3ccc4c(c3)OCO4)c3ccccc3n2)c(OC)c1 | 6% | ? | 4µM* | 2.5µM* | 1 | -11
O=C(Nc1nc2ccccc2s1)c1cccc(S(=O)(=O)N2CCc3ccccc32)c1 | -21% | -23% | ? | -3% | 14* | 21
CCOc1cc(Br)c(CN2C(=O)NC3(CCCCCC3)C2=O)cc1OCC | -13% | -11% | 11µM* | · | 11 | 17
O=C(COc1ccccc1)Nc1ccc(Cl)cc1C(=O)c1ccccc1 | -7% | -8% | ? | -23% | 5 | -3
Cc1nc(CC(=O)Nc2nc(-c3ccccc3)cs2)cs1 | -8% | i | -25%[46.1 µM] | ? | 29* | 80*
COc1cc2[nH]c(=O)n(CCCCCC(=O)NCCc3ccccc3)c(=O)c2cc1OC | 10% | -7% | 9%[46.1 µM] | ? | · | ·
O=c1cc(-c2ccc(F)cc2F)[nH]c2ccccc12 | · | · | 5% | 1% | -1 | -8
COc1ccccc1/C=C1/SC(=S)N(C(C)C(=O)NC2C=CS(=O)(=O)C2)C1=O (stereo not drawn) | · | · | · | · | 19* | 20
CCOc1ccc(CCNC(=O)Cn2nc(C)n3c(cc4occc43)c2=O)cc1OCC | -3% | -17% | -2%[46.1 µM] | -2%[46.1 µM] | · | ·
CC1CCCC(C)N1C(=O)CSc1nnc(-c2c[nH]c3ccccc23)o1 (stereo not drawn) | -19% | -21% | 13% | 3% | 19 | 30
S=C(N/N=C/c1ccccc1)N1CCOCC1 | 1% | i | ? | ? | 40* | 57*
COC(=O)c1[nH]c(C)c(/C(O)=C2\C(=O)C(=O)N(CCN3CCOCC3)[C@H]2c2cccnc2)c1C | · | · | 4% | · | · | ·
O=C1C(=O)c2c(C(=O)c3ccccc3)coc2-c2ccccc21 | ? | ? | ? | ? | 11 | -19
Cn1ncc([N+](=O)[O-])c1C(=O)Nc1ccc(Cl)cc1 | · | · | · | · | -4 | -3
Cc1cccc(C(=O)Nc2nnc(-c3ccc(C(C)(C)C)cc3)s2)c1 | -10% | -17% | -29% | ? | 19* | 46
CC(C)c1nc(C(=O)N2CCCC(N3CCN(c4cccc(Cl)c4)CC3)C2)cs1 (stereo not drawn) | -14% | -21% | ? | ? | -3 | -15
SMILES | Vaccinia Venus | Vaccinia mCherry | Marburg entry inh | Lassa entry inh | Cycloheximide cs | Shiga inhibitor
C[C@H]1CC[C@H]2C(=O)O[C@H](CO)CN2[C@H]1c1ccc(Br)cc1 | · | · | -20%[14.2 µM] | ? | · | ·
Cc1nc(-c2ccc(NC(=O)C3CC3)cc2)cs1 | -9% | -3% | ? | -7%[46.1 µM] | 23* | 81*
O=C(C[n+]1ccnc2ccccc21)c1ccc(Cl)cc1 | -2% | i | · | · | · | ·
COc1ccc(Cl)cc1S(=O)(=O)N1CCN(C(=O)c2n[nH]c(=O)c3ccccc23)CC1 | ? | 28µM* | ? | ? | · | ·
CCNc1nc(CN2CCCCC2)nc2scc(-c3ccccc3)c12 | -18% | -21% | 4.5µM* | ? | -3 | -9
Cc1cc(/C=N/NC(=O)c2ccc(O)cc2)c(C)n1CC(C)C | · | · | · | · | 48* | 82*
COc1cccc(C(=O)Nc2ccc3c(c2)C(=O)N(CC2CCCO2)C3=O)c1 (stereo not drawn) | -22% | -3% | ? | 8% | 44* | 55*
Cc1nnc2c(NC3CCCCC3)nc3ccccc3n12 | · | · | · | · | -1 | 12
Cc1cc(NC(=O)CCC(=O)N(c2cccc(F)c2)C(C(=O)NC2CCCC2)c2ccc(C)o2)no1 (stereo not drawn) | -11% | -21% | ? | ? | 0 | 6
COc1ccc(C(CC(=O)NCc2ccccc2)N2Cc3ccccc3C2=O)cc1 (stereo not drawn) | 4% | -1% | · | ? | · | ·
Cn1cc(CN2CCN(c3ccccc3)CC2)c2ccccc21 | · | · | 15µM* | -18% | -2 | -21
Cn1c(=O)n(C)c2cc(NS(=O)(=O)c3ccccc3[N+](=O)[O-])ccc21 | -16% | -4% | -6% | -1% | -2 | -6
Cc1ccc(S(=O)(=O)N2CCCc3cc(NS(=O)(=O)c4cc(F)ccc4F)ccc32)cc1 | -4% | -12% | · | ? | · | ·
CC(C)(C)c1ccc(OCC(=O)N2CCN(C=O)CC2)cc1 | -18% | · | 0% | 5% | 2 | 12
Cc1c(C(=O)NC(C)(C)C)sc2ncnc(NCCN(C)C)c12 | -17% | -13% | · | · | · | ·
Cc1ccc(-n2ncc3c(NCCCN4CCOCC4)ncnc32)cc1C | -19% | -25% | · | 29%[46.1 µM] | · | ·
CCCCOc1cc(C(=O)NCCN(CC)CC)c2ccccc2n1 | -9% | 0% | 10µM* | 13µM* | -4 | -20
C/C(=N\NC(=O)c1ccccc1)c1c(O)n(Cc2ccccc2)c(=O)[nH]c1=O | -2%[7.34 µM] | -3%[7.34 µM] | ? | 29% | 52* | 101*
C=CCN1C(=O)CC[C@@]23C1=NC(C(=O)OC)=C(C(=O)OC)[C@@H]2N(C)c1ccccc13 | · | · | 14%[14.2 µM] | · | · | ·
Cn1ccnc1SCC(=O)c1c[nH]c2ccccc12 | -9% | i | ? | -21%[46.1 µM] | 44* | 78*
COCCCn1c2nc3ccccc3nc2c2c(=O)n(C[C@H]3CCCO3)cnc21 | · | · | 15% | · | · | ·
O=C(Nc1cccc(N2CCC(NCc3cnn(-c4ccccc4)n3)CC2)c1)c1cccnc1 | -8% | -12% | · | · | · | ·
O=c1c2ccccc2nnn1COc1ccc(Cl)cc1Br | -11% | i | 10%[46.1 µM] | ? | 29* | 60
Cc1ccc(C)n1-c1cccc(NC(=O)c2ccccc2)c1 | -16% | ? | 8% | -4% | 19* | 38*
CCN(C(=O)COC(=O)/C(=C/c1ccccc1)n1nnnc1C)C1CCCCC1 | -22% | ? | 13µM* | -8% | · | ·
Nc1nonc1NC(=O)CSc1ncccc1C(=O)O | -16% | -29% | 1% | 2% | -1 | 15
O=C(NNC1=Nc2ccccc2SC1)c1ccccc1F | ? | -2% | ? | ? | 39* | 72*
COc1ccc(/C=N/Nc2nc(-c3ccc(C)cc3)c(NC(C)=O)s2)cc1 | -18% | 10µM* | 15%[46.1 µM] | 11%[46.1 µM] | 21 | 19
